Compound activity as filed in PubChem BioAssay.
Only some compounds are listed: those with a hit (about 0.86% of all), similar ones and a draw of the others.
RECQ1 inh-1 = qHTS Assay for Inhibitors of RecQ-Like Dna Helicase 1 (RECQ1); 0.54% of 240,000 active; ATP-dependent DNA helicase Q1 (Homo sapiens), P46063; AID 2549, 2010; RECQ1 DNA unwinding, red fluorescence kinetic read; Potency, µM (titrated, usually from 57.3 µM), for inactives: at the top dose activity, negative = inhibition, usual class: inhibitors;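 further: plate controls were vehicle for no effect and no enzyme for full effect; nearly all actives have a fitted effect of over 30% in size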
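RECQ1T1 50 nM; forked duplex (20 bp + 30-nt ss tails) 200 nM, ATP 2 mM final; pH 8.0, 2 mM MgCl2, 2.5 ug/ml poly(dI-dC); 15 min compound preincubation; discontinuous kinetic read over 2 h at RT.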
PGK inhibitor = qHTS Assay to Find Inhibitors of Phosphoglycerate Kinase; Phosphoglycerate kinase, glycosomal (Trypanosoma brucei brucei), P07378; PGK/GAPDH coupled, Kinase-Glo luminescence, 60 min; Potency, µM (top dose mostly 57.5 µM), without a hit: at the highest dose activity change, negative = inhibition, most hits filed as inhibitors; 0.043% of 380,000 active; AID 602233, 2012; further: nearly all actives have a fitted effect of over 60% in size
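Recombinant glycosomal PGK reaction used 1,3-bisphosphoglycerate generated in-well by GAPDH (100nM final) in 100mM TEA pH 7.6, 5mM MgCl2, 0.01% Tween-20. After 60 minutes at room temperature, ATP was read by Kinase-Glo Plus luminescence end-point.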
BLM inh = qHTS Assay for Inhibitors of Bloom's syndrome helicase (BLM); AID 2528, 2010; Potency, µM (series often up to 56.1 µM), for inactives: top-dose activity change, negative = inhibition, hits mostly inhibitors; 0.2% of 350,000 active; RecQ-like DNA helicase BLM (Homo sapiens), P54132; recombinant BLM DNA unwinding, fluorescence dequenching;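 further: plate controls were vehicle for no effect and no enzyme for full effect; nearly all actives have a fitted effect of over 35% in size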
GLS inhibitor = qHTS for Inhibitors of Glutaminase (GLS) | Glutaminase kidney isoform, mitochondrial (Homo sapiens), O94925 | GLS enzymatic activity, qHTS titration | Potency, µM (doses to about 45.5 µM), for inactives: at the top dose activity change, negative = inhibition, usual class: inhibitors | 0.21% of 410,000 active | AID 624170, 2012
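hKGA; 45 mM KH2PO4 pH 8.2 + 0.02% Tween-20; cpd via pin tool; 1 mM Gln soln; GluOx/HRP/Amplex Red; RT 30 min; fluor. t0 & final.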
APE1 inh-1 = qHTS Assay for Inhibitors of the Human Apurinic/apyrimidinic Endonuclease 1 (APE1). DNA repair nuclease/redox regulator APEX1 (Homo sapiens), P27695. Potency, µM (top dose mostly 65.8 µM), without a hit: at the top dose activity change, negative = inhibition, usual class: inhibitors. recombinant APE1, TAMRA/BHQ-2 abasic DNA cleavage fluorescence. AID 2517, 2012. 0.35% of 350,000 active;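 further: plate controls were vehicle for no effect and reference inhibitor for full effect; nearly all actives have a fitted effect of over 55% in size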
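0.75 nM APE1 + cpd, 15 min RT; start w/ 50 nM TAMRA/BHQ-2 THF-abasic dsDNA; kinetic fluor 525/598 nm ×3 reads @60 s; Δ(read3−read1); normalized to DMSO and NSC13755 control wells.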
FEN1 inhibitor = qHTS Assay for the Inhibitors of Human Flap endonuclease 1 (FEN1) | P39748 | 0.35% of 390,000 active | Recombinant FEN1 flap cleavage, fluorescence, 15 min | Potency, µM (highest dose often 114 µM), inactives show at the top dose activity change, negative = inhibition, hits mostly inhibitors; further: nearly all actives have a fitted effect of over 65% in size
Target sequence (P39748 whole entry, looked up): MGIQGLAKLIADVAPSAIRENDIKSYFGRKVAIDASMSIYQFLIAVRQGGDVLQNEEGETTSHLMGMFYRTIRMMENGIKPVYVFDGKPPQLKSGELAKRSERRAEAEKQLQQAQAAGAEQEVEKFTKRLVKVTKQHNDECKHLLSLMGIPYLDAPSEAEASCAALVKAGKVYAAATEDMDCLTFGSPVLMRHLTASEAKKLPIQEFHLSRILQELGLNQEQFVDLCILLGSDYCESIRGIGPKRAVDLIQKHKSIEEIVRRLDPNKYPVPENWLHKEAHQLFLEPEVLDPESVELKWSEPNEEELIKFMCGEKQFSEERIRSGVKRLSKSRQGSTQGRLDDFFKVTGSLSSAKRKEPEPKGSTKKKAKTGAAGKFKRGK
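In this screen, 50 nM flap DNA substrate was added to 10 nM FEN1 pretreated with compound for 15 min at room temperature; cleavage was followed with reads at 0 and 15 min, and Hill fitting gave concentration–response parameters.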
DNA dye displace = Counterscreen for APE1 Inhibitors: Fluorescent Dye Displacement Assay; shares compounds with APE1 inh-1; DNA fluorescent dye displacement counterscreen, fluorescence; Potency, µM (titrated, usually from 28.5 µM), inactives show top-dose activity change, negative = inhibition, usual class: inhibitors; 7% of 480 active; AID 2564, 2010;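 further: loss of thiazole orange fluorescence as the dye is displaced from duplex DNA; 0% = ThO with dsDNA and no compound and -100% = ThO without dsDNA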
Endo IV inh = Counterscreen for APE1 Inhibitors: qHTS Assay for Inhibitors of Endonuclease IV; shares compounds with APE1 inh-1; E. coli Endo IV, fluorogenic AP-site DNA cleavage; Potency, µM (highest dose often 27.1 µM), for the others: at the top dose activity change, negative = inhibition, actives largely listed as inhibitors; 4% of 560 active;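 further: plate controls were uninhibited enzyme wells for no effect and no enzyme buffer wells for full effect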
APE1 inh-2 = Confirmation qHTS Assay for Inhibitors of the Human Apurinic/apyrimidinic Endonuclease 1 (APE1); Potency, µM (titrated, usually from 57.1 µM), for the others: at the top dose activity change, negative = inhibition, hits mostly inhibitors; purified APE1, fluorogenic abasic-site DNA cleavage; shares compounds with APE1 inh-1; AID 2572, 2010; 44% of 750 active; further: nearly all actives have a fitted effect of over 30% in size
APE1 FP = qHTS FP-Based Assay for Inhibitors of the Human Apurinic/apyrimidinic Endonuclease 1 (APE1); 7% of 480 active; shares compounds with APE1 inh-1; Potency, µM (top dose mostly 28.5 µM), for inactives: top-dose activity, negative = inhibition, usual class: inhibitors; APE1 binding to TAMRA-labelled double-stranded DNA, fluorescence polarization displacement
RECQ1 conf = Confirmation qHTS Assay for Inhibitors of RecQ-Like Dna Helicase 1 (RECQ1). shares compounds with RECQ1 inh-1. RECQ1 helicase DNA unwinding, fluorescence. Potency, µM (top dose mostly 229 µM), without a hit: top-dose activity change, negative = inhibition, usual class: inhibitors. 28% of 610 active. AID 2708, 2010; further: nearly all actives have a fitted effect of over 45% in size
ADP FP counter = Counterscreen for RECQ1 Inhibitors: ADP Fluorescence Polarization Displacement Assay; 27% of 530 active; shares compounds with RECQ1 inh-1; Potency, µM (top dose mostly 228 µM), for the others: at the highest dose activity change, negative = inhibition, actives largely listed as inhibitors; ADP fluorescence polarization displacement counterscreen; further: nearly all actives have a fitted effect of over 45% in size
RECQ1 inh-2 = Confirmation qHTS Assay for Inhibitors of RecQ-Like Dna Helicase 1 (RECQ1) - Round 2 Cherry Picks; shares compounds with RECQ1 inh-1; recombinant RECQ1 DNA unwinding, red fluorescence; Potency, µM (doses to about 119 µM), inactives show top-dose activity, negative = inhibition, most hits filed as inhibitors; 15% of 1,100 active; AID 504841, 2011; further: nearly all actives have a fitted effect of over 50% in size
* hit, by the source's call; ? = inconclusive; nt = no result given; [ ] = remark or other dose. The call rests on the fitted dose curve; in most records, active means well fitted curve in the direction sought with a large enough effect; inconclusive means small, poorly fitted or top-dose-only effect, or another doubt; inactive means no such curve, though single readings can be large; an effect the other way counts as inactive or inconclusive. Unless noted, on the % scale 0 is the no-effect control and ±100 the full control effect; potency means the concentration at half of the fitted maximal effect.

SMILES	RECQ1 inh-1	PGK inhibitor	BLM inh	GLS inhibitor	APE1 inh-1	FEN1 inhibitor	DNA dye displace	Endo IV inh	APE1 inh-2	APE1 FP	RECQ1 conf	ADP FP counter	others
Cc1ccc(S(=O)(=O)Nc2csc(C)c2C(=O)O)cc1	?	-20%	-2%	9%	11µM*	0%	-7%	-1%	?	?	nt	nt	RECQ1 inh-2=?
COc1ccccc1CCNC(=O)CSc1ccc(-c2ccco2)nn1	?	-8%	-11%	-4%	?	-2%	nt	nt	nt	nt	nt	nt	RECQ1 inh-2=-11%
CS(=O)(=O)N1Cc2ccccc2CC1C(=O)OCC(=O)Nc1ccc2ccccc2c1 (stereo unspecified)	-16%	-4%	-20%	-1%	?	-9%	?	?	?	?	nt	nt
CCc1ccc(NC(=O)C2CCN(S(=O)(=O)c3ccc4[nH]c5c(c4c3)CCCCC5)CC2)cc1	nt	7%	-12%	4%	nt	-8%	nt	nt	nt	nt	nt	nt
CCn1c(SC(C)C(=O)O)nc2sc3c(c2c1=O)CCC3 (stereo unspecified)	?	-16%	-10%	-10%	?	-19%	nt	nt	nt	nt	nt	nt	RECQ1 inh-2=?
